This is a sample that favours compounds with a hit; in the whole collection about 19% have one here.
TDP1 cell CPT: DT40-hTDP1 cell growth loss with CPT. AID 686979. 420,000 compounds, 12% hits. Potency, µM (top dose mostly 46.2 µM), without a hit: at the top dose activity change, negative = growth inhibition, actives largely listed as inhibitors. chicken DT40 Tdp1-/-;hTDP1 cells + 20 nM CPT, ATP luminescence, 48 h; further: potency means the concentration at half of the fitted maximal effect; nearly all actives have a fitted effect of over 55% in size
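Chicken DT40 Tdp1-/- cells stably complemented with human TDP1 were seeded at 400 cells/well in medium containing 20 nM camptothecin, exposed to pin-transferred compounds, and grown at 37 °C for at least 48 hr. Viability was read as ATP luminescence.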
HT1080NT lethal: kills 2HG-producing HT-1080-NT fibrosarcoma cells. 360,000 compounds, 1.6% hits. HT-1080-NT fibrosarcoma viability, CellTiter-Glo ATP luminescence, 48 h. Potency, µM (highest dose often 46.1 µM), for the others: at the top dose activity, negative = less viability, hits mostly cytotoxic. AID 686970;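 further: NT is the 2HG producing partner of a matched IDH1 knockdown line; potency means the concentration at half of the fitted maximal effect; 0% = DMSO-treated cells and -100% = media-only wells without cells; nearly all actives have a fitted effect of over 55% in size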
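HT-1080-NT; 750 cells/well; 5% FBS RPMI; 48 h compound, 37 degrees C; CellTiter-Glo luminescence; curve fitting and curve-class assignment.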
DT40 TDP1 no CPT: qHTS for Inhibitors of human tyrosyl-DNA phosphodiesterase 1 (TDP1): qHTS in cells in absence of CPT. DT40 Tdp1-/- hTDP1 cells, no CPT, ATP luminescence, 48 h. Potency, µM (titrated, usually from 46.2 µM), for the others: at the highest dose activity change, negative = growth inhibition, most hits filed as inhibitors. 420,000 compounds, 15% hits; further: potency means the concentration at half of the fitted maximal effect; nearly all actives have a fitted effect of over 55% in size
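Cells were dispensed at 400 per well, compounds added by pin tool, plates incubated ≥48 hr at 37 °C, then CellTiter-Glo added for 30 min at room temperature before luminescence reading. Line: DT40 Tdp1-/- complemented with hTDP1; camptothecin omitted.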
HT1080 IDH1KD tx: HT-1080 IDH1 knockdown cell toxicity (counter line) | Potency, µM (doses to about 46.1 µM), without a hit: at the top dose activity, negative = toxicity, usual class: cytotoxic | AID 686971 | HT-1080 IDH1 knockdown viability, ATP luminescence, 48 h | 360,000 compounds, 2% hits;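 further: potency means the concentration at half of the fitted maximal effect; 0% = DMSO wells and -100% = cell-free medium wells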
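After a 2 h attachment period, IDH1KD HT-1080 cells took pin-transferred compound for 48 h at 37 °C; ATP-based luminescence after 10 min room-temperature reagent incubation reported viability.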
IL1B secr inh: inhibitors of inflammasome signaling (IL-1 beta secretion). THP-1 LPS/ATP IL-1B secretion, AlphaLISA, 16 h; stronger effect = lower value. activity change, % at 57.5 µM. 360,000 compounds, 4.7% hits. AID 743279; in the data active means activity change below about -50%; inconclusive means mostly about -30% to -49%
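THP-1 cells pretreated 1 hr with compounds (up to 57.5 uM final), then stimulated with LPS (250 ng/mL final) plus ATP (1.25 mM final); secreted IL-1B measured by AlphaLISA after 16 hr, decreased signal indicating inhibition.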
ELG1 repair inh: inhibitors of ELG1-dependent DNA repair in HEK293T cells. HEK293T ELG1-luciferase reporter, luminescence, 16 h; DNA damage induced by 5-fluorouridine. Potency, µM (top dose mostly 46.1 µM), for the others: at the highest dose activity change, negative = inhibition, usual class: inhibitors. 330,000 compounds, 2.3% hits. AID 504467; further: potency means the concentration at half of the fitted maximal effect; nearly all actives have a fitted effect of over 55% in size
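DMSO vehicle served as the neutral condition. Each well held 2,000 cells given 5-fluorouridine plus compound; after 16 hr at 37 °C/5% CO2, ONE-Glo was added and luciferase measured 30 min later.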
* marks the source's active call; other numbers are inactive results; u = inconclusive; x = no result given. Unless noted, the call rests on the fitted dose curve; in most records, active means well fitted curve in the direction sought with a large enough effect; inconclusive means small, poorly fitted or top-dose-only effect, or another doubt; inactive means no such curve, though single readings can be large; an effect the other way counts as inactive or inconclusive. Unless noted, on the % scale 0 is the no-effect control and ±100 the full control effect.

SMILES	TDP1 cell CPT	HT1080NT lethal	DT40 TDP1 no CPT	HT1080 IDH1KD tx	IL1B secr inh	ELG1 repair inh
NS(=O)(=O)c1ccc(-c2ccc(/C=C3\C(=O)Nc4ccccc43)o2)cc1	x	x	x	x	x	16%
CC(=O)c1cccc(NC(=O)C2CCCN2S(=O)(=O)c2ccccc2C(F)(F)F)c1 (stereo not drawn)	-1%	-3%	-7%	-1%	3	x
COc1cccc(C(=O)Nc2cc(NC(=O)c3cccs3)ccc2C)c1OC	u	4%	u	1%	-15	16µM*
Cc1ccccc1NC(=O)NCC1CCN(c2ccc(S(=O)(=O)N3CCOCC3)cc2)CC1	23µM*	-16%	21µM*	-2%	-9	-12%
COc1ccc(F)cc1-c1cc(NC=O)c2ncc(-c3cccc(C(=O)N(C)C)c3)n2c1	u	u	23µM*	-23%	-15	x
COc1cccc(NC(=O)C2(C)CCN2C(=O)C2CCCCC2)c1 (stereo not drawn)	u	2%	u	19%	47	x
CCn1c2ccccc2c2cc(NC(=O)CSc3nnc(-c4cccc(C)c4)o3)ccc21	u	-3%	u	-2%	0	u
CCC(=O)O[C@]1(C(=O)CCl)[C@@H](C)C[C@H]2[C@@H]3CCC4=CC(=O)C=C[C@]4(C)[C@@]3(F)[C@@H](O)C[C@@]21C	u	-26%	u	2%	x	4%
COc1ccc(-c2c(-c3cc(OC)cc(OC)c3)n(C)c3ccc(-c4cnc(N)nc4)cc23)cc1	-26%	0%	u	4%	-8	u
O=C(NCCc1ccc(Cl)cc1)c1cc(S(=O)(=O)N2CCCC2)ccc1F	26µM*	-7%	16µM*	-17%	-5	x
Cc1ccc(C(=O)CSc2nnc(COc3cccc4cccnc34)o2)cc1	10µM*	u	23µM*	u	u	u
CC1(C(=O)NS(=O)(=O)C2CC2)CCCN(C(=O)c2cc3ccccc3s2)C1 (stereo not drawn)	0.65µM*	13%	0.82µM*	9%	14	x
CCC[C@@H](CN[C@@H](CNC)[C@H](C)CC)NCC1CCC(C(C)(C)C)CC1 (stereo partly drawn)	1µM*	u	0.65µM*	u	-53*	2%
CC(C)(C)C(=O)N1N=C(c2ccc(NS(C)(=O)=O)cc2)CC1c1cccs1 (stereo not drawn)	u	u	u	16µM*	-20	u
Cc1cccc(C(C(N)=O)c2ncc(C(F)(F)F)cc2Cl)c1 (stereo not drawn)	-1%	9%	-17%	3%	-8	-4%
COc1cccc(C(c2nnnn2C(C)(C)C)N2CCN(C/C=C/c3ccccc3)CC2)c1OC (stereo not drawn)	u	u	16µM*	-27%	-9	x
Cc1ccc(OC(F)F)c(NC(=O)Nc2cccc(C(F)(F)F)c2)c1	13µM*	u	u	u	-99*	u
CC(C)CNC(=O)C1(C)CCCN1Cc1ccc(OC(F)(F)F)cc1 (stereo not drawn)	u	-26%	u	2%	14	x
CC(C)n1c(CNC(=O)c2ccccc2F)nnc1SCC(=O)NC1CCCCC1	13%	2%	-7%	2%	16	x
CCOc1ccc(Br)cc1C(=O)N/N=C/c1ccccn1	u	-21%	u	-27%	31	12µM*
COCCN(Cc1cc2c(C)cc(C)cc2nc1Cl)C(=O)c1ccccc1F	10µM*	8%	8.2µM*	3%	5	u
COCCn1c(N)c(Sc2ccc([N+](=O)[O-])cc2)c(=O)[nH]c1=O	0%	15%	15%	21%	21	8%

Source: PubChem BioAssay
